The panel holds about 83,000 compounds, 20% with a hit somewhere; the sample as a whole holds those more often.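 Step 1: grow cells in 96-well plates. Step 2: add test compound at a single concentration. Step 3: incubate 48 h. Step 4: record percent growth.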 A number with no mark means an inactive call. Active and inactive are the calls of the source. The calls were made as follows: active = growth percent below 10; inactive = the rest.
Key:
Test in all cases: NCI-60 one-dose screen, 48 h (100 = growth as untreated, 0 = no growth, -100 = all killed)
Conditions in all cases: 10 µM unless noted
[1] = tested on: SR leukemia
[2] = tested on: RPMI-8226 leukemia
[3] = tested on: OVCAR-8 ovarian
[4] = tested on: OVCAR-5 ovarian
[5] = tested on: OVCAR-4 ovarian
[6] = tested on: SK-OV-3 ovarian
[7] = tested on: IGROV1 ovarian
[8] = tested on: OVCAR-3 ovarian
[9] = tested on: HS 578T breast
[10] = tested on: NCI/ADR-RES ovarian
[11] = tested on: T-47D breast
[12] = tested on: BT-549 breast
[13] = tested on: MDA-MB-435 melanoma
[14] = tested on: SW-620 colon
[15] = tested on: HCT-116 colon
[16] = tested on: KM12 colon
[17] = tested on: MDA-MB-468 breast
[18] = tested on: HCC-2998 colon
[19] = tested on: MCF7 breast

SMILES	growth [1]	growth [2]	growth [3]	growth [4]	growth [5]	growth [6]	growth [7]	growth [8]	growth [9]	growth [10]	growth [11]	growth [12]	growth [13]	growth [14]	growth [15]	growth [16]	growth [17]	growth [18]	growth [19]
COc1ccc(-c2nc3cc(C)ccc3n2CC(=O)N=Nc2c(O)[nH]c3ccc(Br)cc23)cc1	2.47% (active)	42%	-61.8% (active)	-4.99% (active)	-18.3% (active)	35%	23.9%	14.9%	20.3%	-22% (active)	-2.62% (active)	-41.5% (active)	2.16% (active)	9.98% (active)	-69.6% (active)	11.5%	-46.6% (active)		
C=C1CC[C@@H]2[C@]3(C)COC(c4cn[nH]c4-c4cccc(Cl)c4)O[C@@H]3CC[C@@]2(C)[C@@H]1C/C=C1/C(=O)OCC1O (stereo partly specified)	14.7%	-11.7% (active)	-23.3% (active)	-62% (active)	35.2%	49.6%	-44.1% (active)	-62% (active)	26.8%	-56.4% (active)	-2.68% (active)	-92.4% (active)	-32.5% (active)	-57.6% (active)	-91.6% (active)	-25.2% (active)	-84.3% (active)	-91.2% (active)	
COc1c(F)ccc(C(=O)Nc2ccc3nc(NC(=O)C4CCCN(S(=O)(=O)c5cccc(C(F)(F)F)c5)C4)sc3c2)c1F (stereo unspecified)	38.4%	54.4%	94.5%	101%	74.3%	102%	77.5%	88.1%	61.1%	84.3%	48.4%	54.3%	87.1%	99.9%	60.7%	80%	101%	107%	
CC12CC[C@@H]3[C@]4(C)COC(c5cn[nH]c5-c5ccc(Cl)cc5)O[C@@H]4CC[C@@]3(C)[C@@H]1CC(C1=CCOC1=O)O2 (stereo partly specified)	16.5%	12%	55.5%	62.3%	39.5%	55%	51%	42.6%	51%	42.5%	6.42% (active)	5.38% (active)	47.7%	49.4%	25.1%	31.9%	0.753% (active)	58%	
Cn1cc(-c2nc(N)nnc2-c2c[nH]c3ccc(Br)cc23)c2cc(Br)cnc21	-17.2% (active)	-12% (active)	1.57% (active)	21.8%	32.8%	9.61% (active)	14.2%	0.628% (active)		12.5%	34.6%	-33.4% (active)	-20.8% (active)	20.8%	-37.1% (active)	5.44% (active)	1.62% (active)	1.16% (active)	3.81% (active)
O=c1oc2ccc(Br)cc2cc1C1=CSc2nc3sc4c(c3c(=O)n2N=C1)CCCC4	86.6%	101%	99.9%	102%	86.1%	80.3%	90.8%	115%	93.1%	106%	76.9%	95.4%	95.1%	108%	96.4%	97.6%	104%	125%	
CC(C)CSc1nc(NCCc2c[nH]c3ccccc23)c(C#N)c(-c2ccccc2)n1	-10.2% (active)	35.8%	76.9%	85.6%	77.2%	86.7%	104%	93.5%		53.5%	30.9%	92.6%	71.7%	36.1%	11.6%	35.3%		43.5%	20.1%
COc1ccc(-c2nc3cc(C)ccc3n2CC(=O)N=Nc2c(O)[nH]c3ccc(Cl)cc23)cc1	-7.22% (active)	41.8%	-74.8% (active)	3.51% (active)	-25.4% (active)	13.7%	18.3%	-13.8% (active)	-2.87% (active)	-30.8% (active)	2.44% (active)	-43.7% (active)	-7.28% (active)	12.4%	-65.4% (active)	9.61% (active)	-42.6% (active)		
CCOC(=O)/C=C/c1cccc2c1C(=O)NC(C)(c1cc3cc(Cl)ccc3oc1=O)N2 (stereo unspecified)	1.88% (active)	17.7%	39.1%	50.4%	36.7%	-0.634% (active)	13%	34.4%		22.7%	16.3%	24.7%	42.1%	40.9%	17.6%	26%	3.88% (active)	38.7%	26.5%
CCCCCCCCc1ccc(C(=O)Nc2ccc(C)cc2C(=O)O)cc1C	88.2%	82.7%	93.2%	115%	102%	100%	98.2%	108%		96.3%	94.4%	101%	105%	97.2%	84%	79.7%		106%	93.8%
CC12CC[C@@H]3[C@]4(C)COC(c5c(F)cccc5F)O[C@@H]4CC[C@@]3(C)[C@@H]1CC(C1=CCOC1=O)O2 (stereo partly specified)	55.6%	40.4%	59.8%	85.6%	70.1%	77.2%	79.1%	88.1%		59%	55%	48.3%	86.1%	100%	49.1%	72.6%	52.1%	76.7%	58.4%
C=C1CC[C@@H]2[C@]3(C)COC(c4cn[nH]c4-c4cccc(Br)c4)O[C@@H]3CC[C@@]2(C)[C@@H]1C/C=C1/C(=O)OCC1O (stereo partly specified)	12.7%	-6.49% (active)	-42.5% (active)	-76.2% (active)	10.8%	-33% (active)	-60.2% (active)	-97.6% (active)	5.38% (active)	-50.1% (active)	-6.99% (active)	-94.2% (active)	-50.2% (active)	-81.1% (active)	-95.9% (active)	-67.1% (active)	-95.4% (active)	-100% (active)	
COc1ccc(-c2ccnc(SCc3cc4cc(OC)ccc4[nH]c3=O)n2)cc1	4.47% (active)	9.3% (active)	33.3%	46.8%	43.3%	45.2%	33.3%	18.3%	28.2%	-11.4% (active)	2.83% (active)	-3.12% (active)	1.18% (active)	22.2%	11%	24.2%	-26.3% (active)	35%	
CC1=C(C#N)C2=NNCC(c3ccccc3)=NN2C(c2ccccc2)=C1	96%	110%	111%	114%	112%	101%	109%	111%	107%	112%	98.8%	104%	106%	98%	101%	107%	124%		
Cn1cc(-c2cc(N)n3nc(-c4c[nH]c5ccccc45)cc3n2)c2cccnc21	-32.9% (active)	-28.5% (active)	27.5%	30.2%	28.4%	89.9%	28.1%	12.6%	82.7%	27.7%	22.2%	71.8%	5.57% (active)	-53.7% (active)	-77.1% (active)	1.87% (active)	-54.3% (active)	-31.6% (active)	
CCN(CC)CCOc1ccc(Nc2ncc3cc(-c4ccc(O)c(C#N)c4)c(=O)n(C)c3n2)cc1	-8.11% (active)	65%	92.8%	88.2%	89.3%	64.7%	46.9%	83.7%		114%	36.5%	112%	29.9%	110%	32.9%	72.4%	63.5%	111%	16.8%
C=C1CC[C@@H]2[C@]3(C)COC(c4cn[nH]c4-c4ccc(F)cc4)O[C@@H]3CC[C@@]2(C)[C@@H]1C/C=C1/C(=O)OCC1O (stereo partly specified)	9.73% (active)	0.899% (active)	1.2% (active)	-42.2% (active)	32.9%	46.6%	-31.1% (active)	-68.6% (active)	44.8%	-45.6% (active)	11.6%	-93.4% (active)	-62.2% (active)	-60.7% (active)	-88.9% (active)	-44.3% (active)	-82.4% (active)	-95.3% (active)	
